Assay results taken from PubChem BioAssay AID1578 (Sanford-Burnham Center for Chemical Genomics, 2009).
Where “and” joins values, the source holds several entries; their conditions need not be identical. Equal values may be shown once. Among all 290,000 compounds or so, about 3,000 (1%) were called active. The sample holds actives, similar compounds and a random draw of the others, so the mix is not that of the screen. No stated cut-off is given here; in the data, active means inhibition mostly above about 36% (no sharp cut-off); inactive means mostly below about 34%.

test: NOD1 signaling inhibitors, primary screen, cell-based, luminescence, uHTS (AID 1578); details: NOD1-driven NF-kB luciferase reporter cells, at 4 µM, active compounds read high;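 further: HEK-293T reporter cells stimulated with the NOD1 agonist gamma-tri-DAP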

inhibition, active:
Cc1ccc(S(=O)(=O)c2nc(S(C)(=O)=O)sc2N2CCCCC2C)cc1 (stereo not drawn) 55.1%
O=C(/C=C/c1ccccc1)Nc1cccc(C(=O)O)c1 96.6%
COc1ccc(OC)c(NC(=O)c2cc(-c3cc(Cl)ccc3O)n[nH]2)c1 61.4%
Cc1nc(N/N=C/c2ccccn2)sc1C 91%
CCc1ccc(C2=NNC(=Nc3cccc(S(=O)(=O)N(C)C)c3)SC2)cc1 72.3%
O=C(NC(=S)N(CCc1ccccc1)CCc1ccccc1)c1ccco1 97.6%
CN(C)/C=C(\C=N\OCc1ccc(Cl)cc1Cl)C(=O)Nc1ccc(Cl)c(Cl)c1 95.7%
COc1ccc2nc(N/C(N)=N/C(=S)Nc3cccc(C)c3)nc(C)c2c1 51.4%
Fc1ccccc1/C=C1\CCCC2=C1Nc1ncnn1C2c1ccccc1F (stereo not drawn) 91%
Cc1cccc(NC(=O)c2ccc(C(=O)Nc3cccc(C)c3)nc2)c1 62.8%
COc1cc(/C=C/C(=O)c2ccc(Cl)s2)cc(OC)c1O 76.4%
O=C(Nc1ccc([N+](=O)[O-])cc1)c1nc[nH]c1C(=O)NC1CCCCC1 80.7%
COc1ccccc1-n1c(-c2ccccc2)c[n+]2c1CCc1ccccc1-2 52.9% and 68.6%
O=C(Nc1nc2ccccc2[nH]1)c1ccccc1F 77.3%
CCOc1ccc(OCc2cccc(C(=O)O)c2)cc1 97.5%
O=[N+]([O-])c1cccc(-c2ccc(/C=N/Nc3nc(N4CCCCC4)nc(N4CCCCC4)n3)o2)c1 34.4%
COC(=O)c1cn(-c2ccccc2)nc1-c1ccc(OC)cc1 47.5%
O=C(/C=C\Nc1ccccc1Br)c1ccc2c(c1)OCO2 59.6%
CCCC(O)(CCC)C(=O)NN(C(=O)CCl)c1cccc(C)c1 75%
Oc1cccc(Nc2ncnc3ccccc23)c1 56%

inhibition, inactive:
CCc1ccc(/C=C(\Cl)c2nc3cc(Cl)ccc3c(=O)[nH]2)cc1 -10.4%
COc1ccc(OC(C)C(=O)N2CCCc3ccccc32)cc1 (stereo not drawn) -45.6%
COc1ccc(C(=O)C(CCCCC(CN(C)C)C(=O)c2ccc(OC)cc2)CN(C)C)cc1 (stereo not drawn) -6%
C=C1C(=O)O[C@H]2C[C@]3(C)C([C@@H](OC(=O)/C(C)=C/C)[C@H]12)[C@](C)(O)CC[C@H]3O (stereo partly drawn) 13.6%
CCCCCCC1CC(=O)NC(=S)N1 (stereo not drawn) -3%
O=C(CCCn1c(=O)[nH]c2ccccc2c1=O)Nc1ccc(F)cc1 -2.3%
CN1C(=O)c2cccc(NC(=O)C3CCCCC3)c2C1=O -4%
CC1CCN(C(=O)c2cc3ccccc3c(=O)o2)CC1 -21.4%
Nc1nonc1C(=O)NCCNC(=O)c1cccc(Cl)c1 -28.8%
COC(=O)c1scc(C)c1NC(=O)c1ccc(Cl)cc1 -13.3%
C=CCN(c1ccccc1)S(=O)(=O)c1ccc(Cl)c(C(=O)OCC(=O)N(C)C2CCS(=O)(=O)C2)c1 (stereo not drawn) -31.4%
CCCNC(=O)C(=O)NCC1CCCN1CC (stereo not drawn) -18.5%
NNC(=O)Cn1c(-c2ccccn2)nc2ccccc21 -10.4%
Cc1ccc(C(=O)c2ccc([N+](=O)[O-])cc2)c(C)c1 -4.2%
Cc1ccc(-c2cc(C(F)F)n3ncc(C(=O)N4CCCCC4c4cccnc4)c3n2)cc1 (stereo not drawn) 2.1%
C=CCSc1nc(C)c(CC(=C)C)c(=O)[nH]1 -23.6%
COc1cc(/C=N/Nc2snc(SC)c2C#N)ccc1O 63.7%
COc1ccc(-c2nnc3sc(C4CCCCC4)nn23)cc1OC 9.5%
Cc1cc(C)c2cc(CN(CCO)Cc3nnnn3Cc3ccccc3)c(=O)[nH]c2c1 -12.5%
Cc1ccc(NC(=O)CSc2ncnc3ccccc23)cc1S(=O)(=O)N1CCCCCC1 31.7%
COc1ccc(CNC(=O)CC(C)CC2=NS(=O)(=O)c3ccccc3N2)cc1 (stereo not drawn) -5.1%
O=C(Nc1ccc(OCC(F)(F)C(F)F)cc1)c1ccncc1 -18.2%
O=C(O)/C(=C\c1cccs1)Sc1nnc(-c2ccc(F)cc2)o1 -11.6%
CCN(CC)CCNCc1cc(Br)ccc1OCC(=O)NCc1ccccc1 7.4%
CNC(=O)CCc1[nH]c2ccccc2c1Sc1ccccc1 2.6%
COc1cc(-c2noc(C)c2-c2ccc3[nH]ccc3c2)cc(OC)c1OC 33.3%
CC(NC(=O)OC1CCCCC1)N1C(=O)C2C3C=CC(C3)C2C1=O (stereo not drawn) -1.3%
CC(C)(C)S(=O)(=O)/C(C#N)=C/c1sccc1C1OCCO1 -9.6%
Cc1ccc(C(=O)c2no[n+]([O-])c2C(=O)c2ccc(C)cc2)cc1 18%
COc1ccc(N2CC(C(=O)Nc3nnc(SCc4cccnc4)s3)CC2=O)cc1 (stereo not drawn) -15.4%
CC(=O)c1ccc(NC(=O)CCc2nnc3ccc(N4CCC5(CC4)OCCO5)nn23)cc1 -15.6%
C/C(=N\NC(N)=O)c1ccccc1 -34.5%
N#Cc1cccc(-n2c(-c3ccccc3)nnc2-c2ccccc2)c1C#N 11.5%
O=[N+]([O-])c1cc(/C=N/n2c(-c3cccnc3)n[nH]c2=S)ccc1Cl -11.7%
CCc1ccc(N2CC(C(=O)Nc3nc4ccc(S(C)(=O)=O)cc4s3)CC2=O)cc1 (stereo not drawn) 0.5%
O=S1(=O)C=C(SCc2cccc(Cl)c2)Nc2ccccc21 21.1%
Cc1cc(C)cc(-n2ncc3c2CCCC3NC(=O)C2(C(N)=O)CC2)c1 (stereo not drawn) -11.6%
CCN1CCN(CC(=O)Nc2ccc(C)cc2C)C(=O)C1=O 29.5%
Cc1ccc(NC(=O)CSc2nn(-c3ccc(Cl)cc3)c(=S)s2)cc1S(=O)(=O)N(C)C 53.2%
COc1ccc(OCC(O)CNC2CCCC2)cc1 (stereo not drawn) 5.8%
COCCN(C(=O)C(=O)NC1CCCC1)C(C(=O)NC1CCCC1)c1ccccc1F (stereo not drawn) -25.2%
CC(C)(C)OC(=O)NC(Cc1ccccc1)C(=O)N1CCC(C(=O)NCC(=O)Nc2ccc(F)cc2)CC1 (stereo not drawn) -18%
CCOc1ccc(NC(=O)c2cccc(NC(=O)c3ccccc3)c2)cc1 4.1%
CC(NC(=O)c1ccc2nc[nH]c2c1)c1ccccc1 (stereo not drawn) -33.6%
O=C(O)C1CCCN(S(=O)(=O)c2ccc(Cl)s2)C1 (stereo not drawn) -19.7%
O=C(O)c1cc(-c2ccco2)nc2ccccc12 -13.5%
CC(Cl)C(=O)Nc1ncc(C(F)(F)F)cc1Cl (stereo not drawn) -12%
O=C(Nc1ccccn1)c1ccc(Br)c(S(=O)(=O)N2CCCCC2)c1 -25.4%
COc1ccc(C2(O)CCN(C(=O)NC3CCCCC3)CC2)cc1 -14.2%
CC(C)C[C@H](NC(=O)c1nc[nH]c1C(=O)NCc1ccccc1)C(=O)OC(C)(C)C -11.1%
CCC(=O)Nc1cc2c(C)cc(=O)oc2cc1C -1.6%
CCn1c2c(c3cc(Br)ccc31)CCC/C2=N\O 15.3%
O=C1/C(=C/c2ccc([N+](=O)[O-])cc2)C=C(c2ccccc2)N1c1ccc(O)cc1 28.6%
Cc1cc(C(=O)NC2CCCc3c2cnn3-c2cccc(C)c2C)no1 (stereo not drawn) 11.2%
CC1=NN(c2nc(-c3ccccc3)cs2)C(=O)C1 3.7%
COc1ccc(OC)c(NC(=O)CNC(=O)Cn2ccc3ccccc3c2=O)c1 -4%
COc1ccc(-n2c(-c3ccc(Br)cc3)c[n+]3c2CCc2ccccc2-3)cc1 13.3%
Cc1csc(CNC(=O)c2ccc(OC3CCN(CCc4ccccc4)CC3)cc2)n1 -16.3%
CCCCC(=O)NC(c1cccs1)c1cc(Cl)c2cccnc2c1O (stereo not drawn) -31.4%
CCOC(=O)N1CCC(N(CCN(C)C)C(=S)Nc2cc(C)cc(C)c2)CC1 -15.3%
Cc1cc(Cl)ccc1C(=O)C1CCCN(C(=O)c2cscn2)C1 (stereo not drawn) -13.1%
O=c1cc(O)n(-c2ccccc2F)c(=S)[nH]1 0%
COc1ccc(CC(=O)Nc2c3c(nn2C(C)(C)C)CS(=O)C3)cc1 (stereo not drawn) -19.6%
Cc1ccc(S(=O)(=O)C(CCC(=O)c2ccc(Cl)cc2)C(N)=O)cc1 (stereo not drawn) 9.7%
CC1(O)CC(c2ccc(Cl)cc2)=NN1C(=O)c1ccc(Cl)cc1 (stereo not drawn) -27.7%
CC(=O)COc1cc2c(-c3cc4ccccc4o3)cc(=O)oc2cc1C 40.5%
C=C(C)CNC(=O)c1ccc(OC2CCN(S(=O)(=O)N(C)C)CC2)cc1 -27.4%
O=C(c1ccccc1)N1CCN(Cc2ccc3c(c2)OCO3)CC1 -5.8%
Cc1ccc(C(C)C)c(OCC(O)CN2CC(C)OC(C)C2)c1 (stereo not drawn) 5.4%
Cc1ccccc1C(=O)N/N=C/c1ccc([N+](=O)[O-])s1 11%
CCn1c(SCC(=O)NC2CCCCC2)nnc1-c1ccccn1 2.9%
O=C(NCCc1ccccc1)C(=O)NCC1OCCCN1S(=O)(=O)c1cccs1 (stereo not drawn) -40.9%
CC12CCC(C(=O)O)(c3nc(C#N)c(C#N)nc31)C2(C)C (stereo not drawn) -25.8%
Cc1cc(C)nc(-n2nc(C)c(Br)c2Nc2ccc(Br)cc2)n1 -10.9%
CC1Cc2cc(S(=O)(=O)NCc3ccccc3)ccc2N1C(=O)C1CC1 (stereo not drawn) -4.7%
Cc1cc(C)nc(NC2=NCC(=O)N2CCc2c[nH]c3ccccc23)n1 -8.6%
CC(=O)n1cc(CO)c2ccccc21 -5.2%
CCOC(=O)C1C(=O)NC(c2ccccc2)=NC1c1cccc(Br)c1 (stereo not drawn) -36.5%
